These results are taken from PubChem BioAssay (Tox21).

Records with an inconclusive call do not appear. A number with no mark means an inactive call. Activity calls are given as the source filed them. Unless noted, calls follow the shape of the dose curve; as a rule, active = well fitted curve in the direction sought with a large enough effect in the repeat runs; inconclusive = weak or mixed curves; inactive = no such curve, though single readings can be large; an effect the other way counts as inactive or inconclusive.

Experiment [1] is described as follows: qHTS assay to identify small molecule antagonists of the retinoid acid receptor (RAR) signaling pathway - cell viability counter screen (AID 1159551). Also: nearly all actives have a fitted effect of over 35% in size. The procedure, abridged:
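Seed C3RL4 cells; next day add compound, then retinol to 1 uM final; incubate 6 h at 37 C; add CellTiter-Glo; read luminescence after 30 min at RT.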
On the technique in general: In qHTS, concentration-response curves come from the screen itself.

The nature of experiment [2]: qHTS assay to identify small molecule antagonists of the retinoic acid receptor (RAR) signaling pathway (AID 1159552; also: nearly all actives have a fitted effect of over 50% in size; also: potency is read from the fitted curve at half-maximal effect). Put shortly: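 Antagonism of retinol-induced RARE reporter activity was measured in C3RL4 cells. Exposure to compounds and 1 uM final retinol lasted 6 hr at 37 C, with luminescence as endpoint.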
Experiment [3] can be described thus: qHTS assay to identify small molecule agonists of the retinoic acid receptor (RAR) signaling pathway (AID 1159553). The procedure, abridged:
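Activation of retinol signaling was monitored via a RARE luciferase reporter in C3RL4 cells. After 6 hr compound treatment at 37 C, detection reagent was added for 30 min at room temperature before luminescence reading.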

Experiment [4] is described as follows: qHTS assay to identify small molecule antagonists of the estrogen related receptor (ERR) signaling pathway from Tox21 library - cell viability counter screen (AID 1224834). Also: nearly all actives have a fitted effect of over 30% in size. Also: potency is read from the fitted curve at half-maximal effect. Put shortly: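 CellTiter-Fluor fluorescence measured; ERR cells; 17.5 h compound incubation at 37 C; 30 min reagent step.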
The nature of experiment [5]: qHTS assay to identify small molecule antagonists of the estrogen related receptor signaling pathway with the pleiotropic PPARgamma coactivator (PGC) cell viability counter screen (AID 1224822;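 also: series mostly up to about 46 µM; viability read after 17.5 h compound exposure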). Put shortly: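 Compounds in DMSO, with positive and negative controls, were applied to PGC/ERR cells (2,000/well) and left 17.5 h at 37 C before CellTiter-Fluor detection.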

Experiment [6] in a line: qHTS assay to identify small molecule agonists of the estrogen related receptor (ERR) signaling pathway (AID 1224820). The procedure, abridged:
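ERR reporter cell line (from NTP), 2,000 cells/well, incubated 6 h before compound addition, then 18 h at 37 C. Luminescence measured 30 min after One-Glo reagent at room temperature.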

The subject of experiment [7] is estrogen-related receptor alpha (ERRalpha) with PGC-1alpha coactivator, human. As to the kind of experiment: qHTS assay to identify small molecule antagonists of the estrogen related receptor signaling pathway with the pleiotropic PPARgamma coactivator (PGC) (AID 1224821; calls by dose curve;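 also: series mostly up to about 46 µM; lower luminescence signal means antagonism of PGC/ERR signalling; nearly all actives have a fitted effect of over 50% in size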). The procedure, abridged:
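PGC/ERR reporter cell line, plated 6 h before compound addition, then exposed 18 h at 37 °C. Luciferase activity read by luminescence 30 min after One-Glo addition; decrease indicates antagonism.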

A short description of experiment [8]: qHTS assay to identify small molecule agonists of the estrogen related receptor signaling pathway with the pleiotropic PPARgamma coactivator (PGC) (AID 1224823). The procedure, abridged:
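PGC/ERR reporter cells seeded 6 h, then exposed to compounds (23 nL in DMSO) for 18 h at 37 C. One-Glo luciferase luminescence read after 30 min at room temperature.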
% is scaled to controls: 0 for no effect and ±100 for the full control effect.

For the compound `N=C(N=C(N)N)N1CCOCC1`, the Potency result in experiment [1], in experiment [2], in experiment [3] and in experiment [4] was “inactive” in each case.
Consider `CCCCCCCCCO`, for which the Potency result in experiment [1], in experiment [2] and in experiment [4] was “inactive” each time.
Regarding `C=C(C)C(=O)OCCOc1ccccc1`, the Potency result in experiment [1], in experiment [2] and in experiment [4] was “inactive” in each case.
Consider `O=C(Cl)c1c(Cl)cccc1Cl`, for which the Potency result in experiment [1], in experiment [2], in experiment [3] and in experiment [4] was “inactive” in each case.
As for `CCN(CC)C(C)CN1c2ccccc2Sc2ccccc21` (configuration not stated), the Potency result in experiment [1], in experiment [2], in experiment [3] and in experiment [4] was “inactive” in each case.
With `COC(Cc1ccccc1)OC`, the Potency result in experiment [1], in experiment [2], in experiment [3] and in experiment [4] was “inactive” in each case.
As for `O=C(O)Cc1sc(-c2ccccc2)nc1-c1ccc(Cl)cc1`, the Potency entry in experiment [1], in experiment [2], in experiment [3] and in experiment [4] was “inactive” throughout.
On to `Cc1ccc(O)c([C@H](CCN(C(C)C)C(C)C)c2ccccc2)c1`, for which the Potency entry in experiment [1], in experiment [2] and in experiment [4] was “inactive” throughout.
Consider `CC(Cc1cccc(C(F)(F)F)c1)NCCOC(=O)c1ccccc1` (configuration not stated), for which the Potency entry in experiment [1], in experiment [2], in experiment [3] and in experiment [4] was “inactive” throughout.
Turning to `Nc1ccc(C(=O)Nc2ccccc2N)cc1`, the Potency result in experiment [1], in experiment [2] and in experiment [4] was “inactive” throughout.
With `COCCO`, the Potency result in experiment [1], in experiment [2], in experiment [3] and in experiment [4] was “inactive” throughout.
Take `CN1CCN(C2=Nc3ccccc3Sc3ccc(Cl)cc32)CC1`: the Potency entry in experiment [1], in experiment [2], in experiment [3] and in experiment [4] was “inactive” throughout.
In the case of `CC(C)c1ccc2c(C(C)C)cc(C(C)C)c(S(=O)(=O)O)c2c1`, the Potency result in experiment [1], in experiment [2] and in experiment [4] was “inactive” each time.
`CCN1CCC[C@H]1CNC(=O)c1c(OC)ccc(Br)c1OC`: the Potency entry in experiment [1], in experiment [2] and in experiment [4] was “inactive” each time.
Take `Cc1ccc2c(ccc3ccccc32)c1`: the Potency entry in experiment [1], in experiment [2] and in experiment [4] was “inactive” throughout.
Turning to `CCN(CC)CCOC(=O)C1(c2ccccc2)CCCC1`, the Potency entry in experiment [1], in experiment [2], in experiment [3] and in experiment [4] was “inactive” throughout.
As for `CCCCCCCCN(C)C`, the Potency result in experiment [1], in experiment [2], in experiment [3] and in experiment [4] was “inactive” each time.
With `CN(C)CC/C=C1\c2ccccc2COc2ccccc21`, the Potency result in experiment [1] and in experiment [4] was “inactive” throughout. Besides, in experiment [2], the Potency is 21.1 µM (active). Besides, the compound was called inactive in experiment [5].
Regarding `CC(=O)c1c(C)c([N+](=O)[O-])c(C(C)(C)C)c([N+](=O)[O-])c1C`, the Potency entry in experiment [1], in experiment [2] and in experiment [4] was “inactive” in each case.
With `C=CCCCCCC`, the Potency result in experiment [1], in experiment [2] and in experiment [4] was “inactive” throughout.
As to `CCN(CC)CCOc1ccc2c(c1)C(=O)c1cc(OCCN(CC)CC)ccc1-2`, the Potency result in experiment [1] and in experiment [2] was “inactive” in each case. Further, the Potency in experiment [4] was 11.9 µM (active).
Regarding `O=C(O)Cc1cc(I)c(Oc2ccc(O)c(I)c2)c(I)c1`, the Potency entry in experiment [1], in experiment [2], in experiment [3] and in experiment [4] was “inactive” throughout.
With `CCCCCc1ccc(N)cc1`, the Potency result in experiment [1], in experiment [2], in experiment [3] and in experiment [4] was “inactive” in each case.
Take `Cc1ccc(C(C)c2ccc(C)c(C)c2)cc1C`: the Potency entry in experiment [1], in experiment [2] and in experiment [4] was “inactive” each time.
For the compound `O=C(NN1CCCC1)NS(=O)(=O)c1ccc(Cl)cc1`, the Potency result in experiment [1], in experiment [2] and in experiment [4] was “inactive” each time.
As to `Cn1sccc1=O`, the Potency result in experiment [1] and in experiment [4] was “inactive” in each case.
Regarding `CCCCCCCCCCCCCCCCCBr`, the viability change, negative = cytotoxic in experiment [4] is -2.8% [at 19 µM].
Take `CC(=O)OC/C=C/c1ccccc1`: the Potency result in experiment [1] and in experiment [4] was “inactive” in each case.
Consider `COc1ccccc1OC(=O)Oc1ccccc1OC`, for which the Potency result in experiment [1] and in experiment [4] was “inactive” in each case.
`C1CCC2OC2C1` (configuration not stated): the Potency result in experiment [2] and in experiment [4] was “inactive” in each case.
Consider `Oc1ccc(O)c2c(O)cccc12`, for which the Potency entry in experiment [2], in experiment [3] and in experiment [4] was “inactive” in each case.
Consider `CN(C(=O)CCCOc1ccc2[nH]c(=O)ccc2c1)C1CCCCC1`, for which the Potency result in experiment [1], in experiment [3] and in experiment [4] was “inactive” throughout. Moreover, the compound was called inactive in experiment [6], in experiment [7], in experiment [5] and in experiment [8].
For `CC1=CCC(C(C)C)C=C1` (configuration not stated), the Potency result in experiment [1] and in experiment [4] was “inactive” in each case.
In the case of `CC(C)(C)c1ccc(S)cc1`, the Potency entry in experiment [1] and in experiment [4] was “inactive” each time.
Turning to `Cc1occc1S`, the Potency entry in experiment [1], in experiment [3] and in experiment [4] was “inactive” throughout.
With `CCCCC(CC)COCCCN` (configuration not stated), the Potency result in experiment [2], in experiment [3] and in experiment [4] was “inactive” each time.
As to `Nc1nc(N)c(-c2ccccc2)s1`, the Potency entry in experiment [4] was “inactive”.
On the same count and under the same terms, to `O=[N+]([O-])c1cccc(Cl)c1Cl` belongs “inactive”.
For the compound `CC[C@H](C)[C@@H](C(=O)O)n1sc2ccccc2c1=O`, the Potency result in experiment [1], in experiment [3] and in experiment [4] was “inactive” each time.
`C=CC[N+]1([C@H]2C[C@H]3[C@@H]4CC[C@H]5C[C@H](OC(C)=O)[C@@H](N6CCCCC6)C[C@]5(C)[C@H]4CC[C@]3(C)[C@H]2OC(=O)CC)CCCCC1`: the Potency result in experiment [1] and in experiment [4] was “inactive” each time.
In the case of `COC(=O)CSc1cc(N=c2sc(=O)n3n2CCCC3)c(F)cc1Cl`, the Potency entry in experiment [1] and in experiment [4] was “inactive” each time.
Regarding `CCCCc1cc2ccccc2c(OCCN(C)C)n1`, the Potency entry in experiment [1], in experiment [3] and in experiment [4] was “inactive” throughout.
With `CN(C)C/C=C(/c1ccc(Br)cc1)c1cccnc1`, the Potency entry in experiment [1], in experiment [3] and in experiment [4] was “inactive” each time. Further, in experiment [5], the call was inactive.
As to `CCCCOC(=O)c1ccccc1C(=O)OCC(CC)CCCC` (configuration not stated), the Potency entry in experiment [1] and in experiment [4] was “inactive” throughout.
For the compound `CCC(=O)OC(C)(C)C1CC=C(C)CC1` (configuration not stated), the Potency entry in experiment [2], in experiment [3] and in experiment [4] was “inactive” each time.
As to `Cc1ncsc1CCO`, the Potency entry in experiment [1], in experiment [2] and in experiment [4] was “inactive” throughout.
As to `CCCCOC(=O)/C=C\C(=O)OCCCC`, in experiment [4], the Potency entry was “inactive”.
